Shown is part of a subset that was picked to be rich in hits.
Pf apPOL block: Pf-apPOL inhibitors, biochemical, fluorescence; Plasmodium falciparum apicoplast DNA polymerase (apPOL); Recombinant Pf-apPOL, molecular beacon fluorescence, 1.5 h; inhibition, % at 10 µM; hit rate 0.25% among 210,000; AID 1794808, 2022
mHTT-CaM PPI inh: mutant huntingtin-calmodulin interaction inhibitors – biochemical, AlphaScreen, primary screen; inhibition, % at 15 µM; hit rate 3.6% among 190,000; P42858; AlphaScreen His-mHTT/GST-CaM binding, luminescence
Each line names hits and unclear results; the compound was inactive in the other large screens; ! = not confirmed by another sample. Rule as the data show it: active = inhibition above about 50%; inactive = the rest.

Cc1ccccc1-n1cc2c(c1-c1ccccc1)c(=O)n(C)c(=O)n2C	none
Cc1c(C(=O)NCc2ccccn2)oc2ccc(S(=O)(=O)N3CCCCC3)cc12	mHTT-CaM PPI inh 58.0
O=C(Cc1ccccc1F)Nc1cnc(N2CCCCC2)nc1	none
Fc1ccc(CN2CCc3nc(N4CCN(c5ncccn5)CC4)ncc3C2)cc1	mHTT-CaM PPI inh 99.9
Cc1[nH]c2ccccc2c1SCCNC(=O)C(C)(C)Oc1ccc(Cl)cc1	mHTT-CaM PPI inh 98.0
COc1ccc(Br)cc1CNCc1cccc(OC)c1OC	none
COc1ccc(C2=C/C(=C\c3cccs3)C(=O)O2)cc1	none
O=S1(=O)N=C(N/N=C/c2ccccn2)c2ccccc21	mHTT-CaM PPI inh active (no result: Pf apPOL block)
Nc1ccc2nc(-c3ccccc3-c3nc4ccc(N)cc4[nH]3)[nH]c2c1	none
CN(C)S(=O)(=O)c1ccc(C(=O)N2Cc3nn(C(C)(C)C)c(-n4cccc4)c3C2)cc1	mHTT-CaM PPI inh 54
CCC(=O)N1CCN(c2nc3c(s2)CC(C(=O)Nc2cc(F)cc(F)c2)CC3)CC1 (stereo not drawn)	none
O=C(CN1CCN(C(=O)Nc2ccc(F)cc2)CC1=O)N1CCCCC1	none
COc1ccccc1C1SCCN1C(=O)Nc1ccc(Cl)c(Cl)c1 (stereo not drawn)	mHTT-CaM PPI inh 97.0
CC(C)c1ccc(NC(=O)C2CC2c2ccccc2)cc1 (stereo not drawn)	none
Oc1c(I)cccc1C=Nc1ccc2oc(-c3cccnc3)nc2c1	none
O=C(NC(c1ccccc1)c1ccccc1)c1ccc(S(=O)(=O)NCc2ccco2)o1	none
Brc1ccc(C=Nc2c(-c3ccco3)nc3ccccn23)cc1	none
CN(C)CCCN(C(=O)c1cccc(C(F)(F)F)c1)c1nc2ccc(F)cc2s1	mHTT-CaM PPI inh 55
Cc1cc(=O)n2[nH]cc(C(=O)NCc3ccccc3)c2n1	none
Nc1sc(SCC(=O)Nc2ccc3c(c2)OCO3)nc1-c1ccccc1	mHTT-CaM PPI inh 78
Cc1ccc(NC(=O)N2CCCC(CCC(=O)N3CCC(Cc4ccccc4)CC3)C2)cc1 (stereo not drawn)	mHTT-CaM PPI inh 54
Cc1noc(C2CN(C(=O)Nc3ccc(Cl)cc3C)CC23CCOCC3)n1 (stereo not drawn)	none
COc1ccc(C(=O)Nc2c3c(nn2-c2ccc(C)cc2C)CSC3)cc1	none
Cc1cc(C)n(S(=O)(=O)c2ccccc2)c(=O)n1	none
CSc1ccc(N2CC(c3nnc(NC(=O)c4cccc(F)c4)o3)CC2=O)cc1 (stereo not drawn)	mHTT-CaM PPI inh 62
O=C(CN1CCC2(CC1)N=C(c1cccc(F)c1)C(=O)N2)Nc1cccc(Cl)c1	none
Cc1ccc2cccc(NC(=O)C(F)(F)F)c2n1	none
Cc1ccc(C(NC(=O)c2ccccc2)c2ccc3cccnc3c2O)cc1 (stereo not drawn)	mHTT-CaM PPI inh 100
O=C1CSC(c2cn(-c3ccccc3)nc2-c2ccccc2)N1Cc1ccco1 (stereo not drawn)	mHTT-CaM PPI inh 59
O=C(CN1CCN(C(=O)Nc2ccc(Cl)cc2)CC1=O)NCCCc1ccccc1	none
C=CCNC(=O)c1c(NC(=O)c2ccco2)sc2c1CCCC2	none
Cn1cccc1/C=C1\N=C(c2ccc([N+](=O)[O-])cc2)OC1=O	none
CC1CCC2(CC1)N=C(c1ccccc1)C(=O)N2CC(=O)Nc1cccc(Cl)c1 (stereo not drawn)	mHTT-CaM PPI inh 70.0
O=C(O)c1ccc(OC(O)Cn2c3ccccc3c3ccccc32)cc1 (stereo not drawn)	none
CCOc1ccc(S(=O)(=O)Nc2cnc3ccccc3c2)cc1	none
Cc1ccc(-c2nc(N3CCC(C(N)=O)(N4CCCCC4)CC3)c3ccccc3n2)cc1	mHTT-CaM PPI inh 53.0
CSC(=CC(=O)c1sc2scc(C)c2c1C)SC	none (no result: mHTT-CaM PPI inh)
Cc1nc2c(C(=O)NCCc3ccccc3)c[nH]n2c(=O)c1Cc1ccccc1F	none
CC(=O)N1CCC2(CC1)N=C(c1ccccc1)CC(c1cc(Cl)ccc1O)N2 (stereo not drawn)	mHTT-CaM PPI inh 65
O=C(NCCn1ccc2ccccc21)C1(c2ccc(Cl)cc2)CCCC1	mHTT-CaM PPI inh 83
COc1cccc(/C=C2/SC(N3CCN(C)CC3)=NC2=O)c1OC	none
CC(C)Cn1c(C2CCN(S(=O)(=O)Cc3cccc(Cl)c3)C2)nc2ccncc21 (stereo not drawn)	none
CN(C)c1nc2cc(C(=O)N3CCCC3)sc2n1-c1ccccc1	mHTT-CaM PPI inh 50.1
COc1ccc2nc(NC(=O)c3ccc(OC)c([N+](=O)[O-])c3)sc2c1	none
Cc1ccc(N2NC(=O)/C(=C\c3cccc(Br)c3)C2=O)cc1	mHTT-CaM PPI inh 71
O=[N+]([O-])c1ccc(C2Nc3c(cccc3C(F)(F)F)C3C=CCC32)cc1 (stereo not drawn)	none
COc1ccccc1CNC1CC(C)(C)NC(C)(C)C1	none
Clc1ccc(-c2cc3n(c2)CCn2cccc2-3)cc1Cl	mHTT-CaM PPI inh 100
Cc1ccc(C2Nc3ccccc3NC3=C2C(=O)CC(c2ccccc2Cl)C3)o1 (stereo not drawn)	none
O=C(O)COCc1ccc(Br)cc1	none (no result: mHTT-CaM PPI inh)
Cc1cc(C)c(S(=O)(=O)N2CCCC(C)(C(=O)NCc3ccc(F)cc3)C2)c(C)c1 (stereo not drawn)	mHTT-CaM PPI inh 91
COc1cc(-c2c(C#N)c(N)nc3sc(C(N)=O)c(N)c23)cc(OC)c1OC	mHTT-CaM PPI inh 65
CCCCCC(=O)Nc1ncc2c(n1)CC(c1cc(OC)c(OC)c(OC)c1)CC2=O (stereo not drawn)	Pf apPOL block 82
C#CCN1C(=O)C(O)(CC(=O)c2ccc3c(c2)CCCC3)c2ccccc21 (stereo not drawn)	none
O=C(NCc1cccs1)C1CCN(c2cncnc2N2CCCC2)CC1	none
CCOc1ccc(S(=O)(=O)N=C2C=C(Nc3cccc(C)c3)C(=O)c3ccccc32)cc1	mHTT-CaM PPI inh 82.0
COCCNC(=O)C1Cc2ccccc2N2CCN(c3ccccc3F)CC12 (stereo not drawn)	none
COC(=O)c1sc2scc(C)c2c1C	Pf apPOL block 63.6! (no result: mHTT-CaM PPI inh)
Cc1cccc(S(=O)(=O)N2CCC(c3nc4ccncc4n3C)C2)c1 (stereo not drawn)	none
COc1ccc(Cc2cnc(NC(=O)c3ccc(N4CCOCC4)c([N+](=O)[O-])c3)s2)cc1	none
Cc1cc2c(=O)n(CC(=O)Nc3cccc(C(F)(F)F)c3)cnc2s1	none
O=C(O[C@H]1CC[C@@]23CCCN2C(=O)CCC[C@H]3C1)N1CCN(c2ccccc2)CC1	none
O=C(Cc1ccccc1)Nc1cc(-c2nc3ncccc3o2)ccc1Cl	none
O=C(NCCc1c[nH]c2ccccc12)OCc1ccc([N+](=O)[O-])cc1	none
Cc1ccc(-c2cc(C(=O)Nc3cccnc3)c3ccccc3n2)o1	none
COc1ccccc1C(=O)N1CCC2(CC1)NC(=O)N(Cc1ccc(Cl)cc1)C2=O	none
COc1ccc(CCNC(=O)N2CCN(Cc3nc4ccccc4[nH]3)CC2)cc1	mHTT-CaM PPI inh 100
Cc1nc(S(=O)(=O)N2CCCC(c3nc(CNC(=O)C4CCC4)cs3)C2)cn1C (stereo not drawn)	none
Fc1cccc(Cl)c1C1Nc2cccc3cccc(c23)N1	none (no result: Pf apPOL block)
CCc1ccc(C2=C/C(=C\c3ccc(C)o3)C(=O)O2)cc1	mHTT-CaM PPI inh 69
C=CCn1nnn([C@H]2CC(=O)[C@@H]3OC[C@H]2O3)c1=S	none (no result: Pf apPOL block)
COc1ccc(C)cc1S(=O)(=O)n1nc(C)cc1C	none
CCC(=O)N1CC(C(=O)N2CCN(C)CC2)C(c2cccc(C(F)(F)F)c2)C1 (stereo not drawn)	none
COc1ccccc1NC(=O)C1CN(S(C)(=O)=O)CC12CCCCC2 (stereo not drawn)	none
COc1ccccc1NC(=O)c1cc2c(n1C)CCN(Cc1ccc(F)cc1)C2	mHTT-CaM PPI inh 63
Cn1cc(C2=CCN(C(=O)NCc3cccc(F)c3)CC2)c2cccnc21	mHTT-CaM PPI inh 50
Cc1ccc(CN2CC34C=CC(O3)C(C(=O)NCc3ccc(Cl)cc3)C4C2=O)cc1 (stereo not drawn)	none
